The source of these data is PubChem BioAssay (Tox21).

Values joined by “and” are separate entries in the source; they are usually repeats but may differ in a detail not shown here. Equal values may be shown once. Results filed as inconclusive are left out. Some compounds were tested as several samples or in several runs, with calls that do not always agree. Active and inactive are the calls of the source. Unless noted, calls come from the whole dose curve; as a rule, active = well fitted curve in the direction sought with a large enough effect in the repeat runs; inconclusive = weak or mixed curves; inactive = no such curve, though single readings can be large; an effect the other way counts as inactive or inconclusive.

A short description of assay [1]: qHTS assay to identify small molecule antagonists of the glucocorticoid receptor (GR) signaling pathway - cell viability counter screen (AID 720693; note: nearly all actives have a fitted effect of over 55% in size). (In general: Quantitative high-throughput screening tests each substance at several concentrations.)
Assay [2] can be described thus: qHTS assay for identifying genotoxic compounds that show differential cytotoxicity against isogenic chicken DT40 cell lines with known DNA damage response pathways - wild type cell line (AID 743012). Note: nearly all actives have a fitted effect of over 60% in size. Note: potency is the fitted concentration of half-maximal effect. Put shortly:
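CellTiter-Glo luminescence readout of viability in wild type DT40 cells after 40 h compound exposure at 37 C/5% CO2; 300 cells/well; reagent incubated 30 min at room temperature before reading.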

The nature of assay [3]: qHTS assay for identifying genotoxic compounds that show differential cytotoxicity against isogenic chicken DT40 cell lines with known DNA damage response pathways - Rev3 mutant cell line (AID 743014). Note: nearly all actives have a fitted effect of over 55% in size. Note: potency is the fitted concentration of half-maximal effect.
Assay [4] in a line: qHTS assay for identifying genotoxic compounds that show differential cytotoxicity against isogenic chicken DT40 cell lines with known DNA damage response pathways - Rad54/Ku70 mutant cell line (AID 743015). Note: nearly all actives have a fitted effect of over 60% in size. Note: potency is the fitted concentration of half-maximal effect.
Assay [5] in a line: qHTS assay to identify small molecule antagonists of the androgen receptor (AR) signaling pathway - cell viability counter screen (AID 743033; note: nearly all actives have a fitted effect of over 45% in size; note: potency is the fitted concentration of half-maximal effect).
Assay [6] in a line: qHTS assay to identify small molecule antagonists of the androgen receptor (AR) signaling pathway using the MDA cell line - cell viability counter screen (AID 743041; note: nearly all actives have a fitted effect of over 45% in size). Put shortly: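 Cytotoxicity counter screen: MDA-kb2 AR-luc cells, compound + R1881, 16 h, 37C, 0% CO2; CellTiter-Fluor added at 15.5 h, fluorescence read after 30 min.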
Assay [7] can be described thus: qHTS assay to identify small molecule antagonists of the thyroid receptor (TR) signaling pathway - cell viability counter screen (AID 743064). Note: nearly all actives have a fitted effect of over 50% in size. Note: potency is the fitted concentration of half-maximal effect. Put shortly: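 Rat GH3 pituitary tumor cells stably expressing two TR response elements driving luciferase were plated, rested 4 h, then dosed with library compounds and T3 (1 nM final). After 23.5 h at 37 °C, CellTiter-Fluor was added for 30 min and fluorescence recorded.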

Assay [8] in a line: qHTS assay to identify small molecule antagonists of the thyroid receptor (TR) signaling pathway (AID 743065). Note: nearly all actives have a fitted effect of over 55% in size. Note: potency is the fitted concentration of half-maximal effect. Put shortly:
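GH3.TRE-Luc rat pituitary cells (two TREs driving luciferase) were dosed with compound, then stimulated with 1 nM T3 (final) for 23.5 h at 37 C. ONE-Glo luminescence was the read-out, with CellTiter-Fluor fluorescence as the cytotoxicity counter-screen.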

The test system of assay [9] is thyroid hormone receptor (rat, GH3 cells). The assay is described as follows: qHTS assay to identify small molecule agonists of the thyroid receptor (TR) signaling pathway (AID 743066; calls by dose curve).
Assay [10] deals with Estrogen receptor (Homo sapiens) (UniProt P03372). The assay is described as follows: qHTS assay to identify small molecule antagonists of the estrogen receptor alpha (ER-alpha) signaling pathway (AID 743069; active = well fitted curve in the direction sought with a large enough effect in the signal ratio in the repeat runs, not every such curve was filed as active; the % refers to the signal ratio). Put shortly: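 Beta-lactamase FRET fluorescence is read after 2 hr at room temperature with LiveBLAzer B/G substrate. Before that, ER-alpha-bla HEK293 cells sit 4 hr after plating, then receive compound plus 17beta-estradiol and incubate 18 hr at 37C.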

Assay [11] in a line: qHTS assay to identify small molecule antagonists of the estrogen receptor alpha (ER-alpha) signaling pathway - cell viability counter screen (AID 743074; calls by dose curve;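 note: HEK293 cells carrying ER-alpha-UAS-bla reporter stimulated with 17beta-estradiol; nearly all actives have a fitted effect of over 45% in size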).
In assay [12] the target is Estrogen receptor (Homo sapiens) (UniProt P03372). As to the kind of experiment: qHTS assay to identify small molecule agonists of the estrogen receptor alpha (ER-alpha) signaling pathway (AID 743075; calls by dose curve;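 note: HEK293 GripTite cells with ER-alpha and UAS-driven beta-lactamase reporter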).
The target is the same in assay [13]. As to the kind of experiment: qHTS assay to identify small molecule agonists of the estrogen receptor alpha (ER-alpha) signaling pathway using the BG1 cell line (AID 743079). Note: nearly all actives have a fitted effect of over 20% in size.
The nature of assay [14]: qHTS assay to identify small molecule antagonists of the estrogen receptor alpha (ER-alpha) signaling pathway using the BG1 cell line (AID 743080; calls by dose curve;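 note: BG1 cells stimulated with 17beta-estradiol alongside compound; series mostly up to about 70 µM; nearly all actives have a fitted effect of over 25% in size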). Put shortly: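 BG1-Luc-4E2 cells (endogenous full-length ER-alpha, 4xERE luciferase) hormone-starved 5 days in charcoal-stripped FBS, plated 4,000/well for 24 h, then compound plus 17beta-estradiol for 21.5 h at 37 C; ONE-Glo luminescence read.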

The nature of assay [15]: qHTS assay to identify small molecule antagonists of the estrogen receptor alpha (ER-alpha) signaling pathway using the BG1 cell line - cell viability counter screen (AID 743081).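 Note: compound given together with 17beta-estradiol as the ER stimulus; series mostly up to about 70 µM; nearly all actives have a fitted effect of over 45% in size.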
The target in assay [16] is Aromatase (Homo sapiens) (UniProt P11511). The assay is described as follows: qHTS assay to identify aromatase inhibitors (AID 743083). Note: nearly all actives have a fitted effect of over 55% in size. Note: potency is the fitted concentration of half-maximal effect.
Assay [17] has as its target Androgen receptor (Homo sapiens) (UniProt P10275). As to the kind of experiment: qHTS assay to identify small molecule antagonists of the androgen receptor (AR) signaling pathway (AID 743035; active = well fitted inhibition curve with a large enough effect in the signal ratio in the repeat runs, not every such curve was filed as active; the % refers to the signal ratio). Put shortly:
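AR-bla HEK293 reporter cells; 4 h settle at 37C/5% CO2; compound + R1881 agonist, 16 h at 37C; LiveBLAzer B/G FRET substrate 2 h RT; fluorescence intensity read. qHTS format.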

The target is the same in assay [18]. As to the kind of experiment: qHTS assay to identify small molecule agonists of the androgen receptor (AR) signaling pathway (AID 743036; active = well fitted activation curve with a large enough effect in the signal ratio in the repeat runs, with a control signal flat, not every such curve was filed as active; the % refers to the signal ratio). Put shortly: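 Quantitative HTS of the Tox21 10K library in HEK293 cells bearing a stably integrated UAS-controlled beta-lactamase reporter. Compound exposure lasted 16 h at 37C. Reporter activity was detected by FRET substrate fluorescence after 2 h at room temperature.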

Assay [19] shares this target. As to the kind of experiment: qHTS assay to identify small molecule agonists of the androgen receptor (AR) signaling pathway using the MDA cell line (AID 743040; note: nearly all actives have a fitted effect of over 20% in size). Put shortly:
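Luciferase read-out, ONE-Glo, 30 min RT. Cells: MDA-kb2 AR-luc, MMTV promoter with AR and GR response elements. Compound exposure 16 h, 37C, 0% CO2, after 5 h pre-incubation. qHTS agonist mode.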

Assay [20] shares this target. As to the kind of experiment: qHTS assay to identify small molecule antagonists of the androgen receptor (AR) signaling pathway using the MDA cell line (AID 743042; note: nearly all actives have a fitted effect of over 55% in size). Put shortly:
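MDA-kb2 breast carcinoma cells carrying MMTV-luciferase (AR/GR responsive) were co-treated with compounds and the agonist R1881 for 16 h at 37C. Inhibition read as ONE-Glo luminescence; CellTiter-Fluor fluorescence measured in parallel for cytotoxicity.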

Aromatase (Homo sapiens), sequence (P11511 whole entry, looked up): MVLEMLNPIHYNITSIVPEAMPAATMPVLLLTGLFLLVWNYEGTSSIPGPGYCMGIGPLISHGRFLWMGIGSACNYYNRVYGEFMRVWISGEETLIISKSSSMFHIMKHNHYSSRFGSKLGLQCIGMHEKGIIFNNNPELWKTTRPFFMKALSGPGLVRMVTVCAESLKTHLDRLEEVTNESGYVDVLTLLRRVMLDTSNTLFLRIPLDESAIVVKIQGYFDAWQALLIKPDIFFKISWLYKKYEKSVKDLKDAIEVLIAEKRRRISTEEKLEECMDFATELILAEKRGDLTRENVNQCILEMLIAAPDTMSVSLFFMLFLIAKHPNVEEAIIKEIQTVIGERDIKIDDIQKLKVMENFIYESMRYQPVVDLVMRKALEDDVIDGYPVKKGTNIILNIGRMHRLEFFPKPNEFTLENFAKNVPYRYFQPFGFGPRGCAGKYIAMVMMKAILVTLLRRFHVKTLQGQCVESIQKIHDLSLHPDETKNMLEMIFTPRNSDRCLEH
Androgen receptor (Homo sapiens), sequence (P10275 whole entry, looked up): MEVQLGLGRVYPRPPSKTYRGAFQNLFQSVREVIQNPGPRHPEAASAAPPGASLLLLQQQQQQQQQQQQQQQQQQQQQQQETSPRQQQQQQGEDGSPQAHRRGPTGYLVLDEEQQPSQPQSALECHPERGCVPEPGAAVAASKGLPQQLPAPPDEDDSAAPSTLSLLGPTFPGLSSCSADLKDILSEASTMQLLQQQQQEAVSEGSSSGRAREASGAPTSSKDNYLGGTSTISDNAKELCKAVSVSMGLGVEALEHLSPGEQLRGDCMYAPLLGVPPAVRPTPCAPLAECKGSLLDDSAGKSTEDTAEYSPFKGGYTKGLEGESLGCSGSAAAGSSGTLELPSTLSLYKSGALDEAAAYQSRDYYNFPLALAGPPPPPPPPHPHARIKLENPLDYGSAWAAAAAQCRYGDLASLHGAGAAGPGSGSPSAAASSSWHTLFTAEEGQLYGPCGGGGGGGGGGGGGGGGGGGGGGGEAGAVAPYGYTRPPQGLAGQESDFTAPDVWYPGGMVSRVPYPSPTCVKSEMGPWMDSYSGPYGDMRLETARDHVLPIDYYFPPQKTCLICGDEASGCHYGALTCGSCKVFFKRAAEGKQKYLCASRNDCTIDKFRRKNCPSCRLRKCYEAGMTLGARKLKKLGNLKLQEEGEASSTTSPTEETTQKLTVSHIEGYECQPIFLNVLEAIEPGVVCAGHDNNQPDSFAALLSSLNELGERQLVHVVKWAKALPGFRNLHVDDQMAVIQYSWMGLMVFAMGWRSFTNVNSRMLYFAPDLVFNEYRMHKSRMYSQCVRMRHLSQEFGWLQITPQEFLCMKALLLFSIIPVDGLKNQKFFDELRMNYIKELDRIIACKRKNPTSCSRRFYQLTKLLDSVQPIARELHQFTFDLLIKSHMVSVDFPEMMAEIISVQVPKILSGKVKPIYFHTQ
Estrogen receptor (Homo sapiens), sequence (P03372 whole entry, looked up): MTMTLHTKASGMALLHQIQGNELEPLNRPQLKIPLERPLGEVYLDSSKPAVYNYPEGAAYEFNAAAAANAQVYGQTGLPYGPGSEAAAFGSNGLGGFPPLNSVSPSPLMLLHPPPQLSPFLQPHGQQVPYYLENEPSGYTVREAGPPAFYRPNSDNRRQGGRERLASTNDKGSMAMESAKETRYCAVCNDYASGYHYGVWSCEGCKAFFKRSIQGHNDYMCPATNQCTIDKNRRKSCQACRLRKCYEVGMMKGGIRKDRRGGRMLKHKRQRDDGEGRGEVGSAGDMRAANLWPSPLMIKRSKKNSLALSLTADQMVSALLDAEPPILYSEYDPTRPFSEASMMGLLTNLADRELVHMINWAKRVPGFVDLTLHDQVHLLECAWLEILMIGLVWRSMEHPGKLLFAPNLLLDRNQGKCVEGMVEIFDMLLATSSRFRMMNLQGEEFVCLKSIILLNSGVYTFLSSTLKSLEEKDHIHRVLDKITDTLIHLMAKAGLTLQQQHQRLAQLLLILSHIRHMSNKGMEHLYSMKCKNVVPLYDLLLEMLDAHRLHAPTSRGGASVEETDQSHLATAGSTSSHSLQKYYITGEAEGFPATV

As to `COC(=O)c1ccccc1C`, the Potency entry in [1], in assay [2], in assay [3], in [4], in assay [5] and in [6] was “inactive” each time. For the same molecule, the Potency entry in assay [7], in assay [8], in assay [10], in assay [11], in [12] and in [13] was “inactive” throughout. For the same molecule, the Potency entry in assay [14], in assay [15] and in assay [16] was “inactive” throughout. Besides, the molecule was called inactive in assay [9].

In the case of `CC1(C)[C@@H](O)CC[C@]2(C)[C@H]3C(=O)C=C4[C@@H]5C[C@@](C)(C(=O)O)CC[C@]5(C)CC[C@@]4(C)[C@]3(C)CC[C@@H]12`, the Potency result in [1], in assay [2], in assay [5], in assay [17], in assay [18] and in assay [6] was “inactive” each time. Besides, the Potency entry in [20], in assay [11], in assay [12], in [13], in assay [14] and in [15] was “inactive” throughout. The Potency entry in assay [16] is “inactive”. Further, the Potency in assay [3] was 5.96 µM (active) and inactive; in [4] it was 2.37 µM (active) and inactive; in assay [7], 29.8 µM (active) and 24.1 µM (active); in assay [8] it was 29.8 µM (active) and 26.6 µM (active) and 27 µM (active). Further, the outcome in assay [19] and in [9] was inactive.

`C=Cc1cccc(C)c1`: the Potency entry in [1], in assay [2], in assay [3], in assay [4], in assay [5] and in [6] was “inactive” throughout. Moreover, the Potency result in assay [7], in assay [8], in [10], in assay [11], in [12] and in [13] was “inactive” in each case. The Potency result in assay [14], in [15] and in assay [16] was “inactive” throughout. For the same molecule, in [9], the molecule was called inactive.

In the case of `OC[C@H]1O[C@H](O[C@H]2O[C@H](CO)[C@@H](O)[C@H](O)[C@H]2O)[C@H](O)[C@@H](O)[C@@H]1O`, the Potency entry in assay [1], in assay [2], in assay [3], in assay [4], in assay [5] and in assay [17] was “inactive” each time. Moreover, the Potency entry in assay [6], in assay [20], in [7], in [11] and in assay [16] was “inactive” throughout. Moreover, the molecule was classed as inactive in [19] and in assay [9].

For `CC(=O)OCC=C(C)C`, the Potency entry in assay [1], in assay [2], in [3], in assay [4], in assay [5] and in [17] was “inactive” each time. Besides, the Potency result in assay [18], in [6], in assay [20], in assay [7], in [8] and in assay [10] was “inactive” in each case. For the same molecule, the Potency entry in assay [11], in assay [12], in assay [13], in assay [14], in [15] and in [16] was “inactive” in each case. Further, the result in assay [19] and in assay [9] was inactive.

As for `Cc1nc(-c2ccc(Cl)cc2)oc1COC(C)(C)C(=O)O`, the Potency entry in assay [1], in assay [2], in assay [3], in assay [4], in [5] and in [6] was “inactive” throughout. Besides, the Potency result in [7], in assay [8], in assay [11] and in assay [15] was “inactive” throughout. Besides, the outcome in assay [9] was inactive.

`O=C(O)[C@H](O)[C@@H](O)[C@H](O[C@@H]1O[C@H](CO)[C@H](O)[C@H](O)[C@H]1O)[C@H](O)CO`: the Potency entry in assay [1], in assay [2], in [3], in assay [4], in [5] and in [6] was “inactive” each time. Besides, the Potency entry in [7], in [8], in [10], in assay [11], in assay [12] and in assay [13] was “inactive” in each case. Also, the Potency entry in assay [14] and in assay [16] was “inactive” in each case. The molecule was called inactive in assay [9].

With `O=C(O)c1cccc(C(F)(F)F)c1`, the Potency entry in assay [1], in assay [2], in assay [3], in assay [4], in assay [5] and in assay [6] was “inactive” each time. The Potency entry in [7], in assay [8], in assay [10], in assay [11], in assay [12] and in assay [13] was “inactive” in each case. The Potency result in [14], in assay [15] and in assay [16] was “inactive” each time. Also, the call in assay [9] was inactive.

As to `Oc1c(I)cc(Cl)c2cccnc12`, the Potency result in assay [1], in [17], in [18], in [6], in [20] and in assay [7] was “inactive” in each case. Besides, in assay [15], the Potency entry is “inactive”. The Potency in [2] is 18.8 µM (active) and 15.3 µM (active); in assay [3], 11.9 µM (active) and 15.3 µM (active); in assay [4], 16.8 µM (active) and 19.3 µM (active); in assay [5], “inactive and 17.3 µM (active)”; in [16], “inactive and 27.3 µM (active)”. Moreover, the result in assay [19] and in [9] was inactive.

As for `O=C(O)CCN(C1(C(=O)NO)CCCC1)S(=O)(=O)c1ccc(Oc2ccc(F)cc2)cc1`, the Potency result in assay [1], in [2], in assay [3], in [4], in [5] and in [6] was “inactive” in each case. Besides, the Potency entry in assay [7], in assay [8], in assay [11], in assay [15] and in assay [16] was “inactive” each time. Also, the result in assay [9] was inactive.

`O=C(O)c1cc(-c2ccc(F)cc2F)ccc1O`: the Potency entry in assay [1], in [2], in [3], in assay [4], in assay [5] and in [6] was “inactive” in each case. Besides, the Potency result in assay [7], in assay [8], in [10], in assay [11], in assay [12] and in assay [13] was “inactive” throughout. For the same molecule, the Potency result in assay [14], in assay [15] and in assay [16] was “inactive” throughout. The molecule was called inactive in assay [9].

Turning to `CCCCCCCCCCOC(=O)c1ccccc1C(=O)OCCCCCCCC`, the Potency result in assay [1], in [2], in [3], in assay [4], in assay [5] and in assay [18] was “inactive” each time. The Potency result in [6], in assay [20], in assay [8], in assay [10], in assay [11] and in assay [12] was “inactive” in each case. The Potency entry in assay [13], in [14], in [15] and in [16] was “inactive” throughout. The result in assay [19] and in assay [9] was inactive.

`C=C(C)c1cccc(C(=C)C)c1`: the Potency result in assay [1], in [2], in assay [3], in assay [4], in assay [5] and in [6] was “inactive” in each case. Moreover, the Potency result in assay [7], in [8], in [10], in assay [11], in assay [12] and in assay [14] was “inactive” each time. Moreover, the Potency result in assay [16] is “inactive”. The molecule was called inactive in assay [9].
